This note sets out measurements from ChEMBL document CHEMBL1961873, “Compounds: GSK PKIS; Assays: Nanosyn kinase panel” (2012).

SMILES strings stand for the structures.

The target of test [1] is Tyrosine-protein kinase SYK (Homo sapiens) (UniProt P43405). The following applies: at 1 µM.
Test [2] has as its target T1, Tyrosine-protein kinase Tec (Homo sapiens) (UniProt P42680).
T1 sequence (whole entry): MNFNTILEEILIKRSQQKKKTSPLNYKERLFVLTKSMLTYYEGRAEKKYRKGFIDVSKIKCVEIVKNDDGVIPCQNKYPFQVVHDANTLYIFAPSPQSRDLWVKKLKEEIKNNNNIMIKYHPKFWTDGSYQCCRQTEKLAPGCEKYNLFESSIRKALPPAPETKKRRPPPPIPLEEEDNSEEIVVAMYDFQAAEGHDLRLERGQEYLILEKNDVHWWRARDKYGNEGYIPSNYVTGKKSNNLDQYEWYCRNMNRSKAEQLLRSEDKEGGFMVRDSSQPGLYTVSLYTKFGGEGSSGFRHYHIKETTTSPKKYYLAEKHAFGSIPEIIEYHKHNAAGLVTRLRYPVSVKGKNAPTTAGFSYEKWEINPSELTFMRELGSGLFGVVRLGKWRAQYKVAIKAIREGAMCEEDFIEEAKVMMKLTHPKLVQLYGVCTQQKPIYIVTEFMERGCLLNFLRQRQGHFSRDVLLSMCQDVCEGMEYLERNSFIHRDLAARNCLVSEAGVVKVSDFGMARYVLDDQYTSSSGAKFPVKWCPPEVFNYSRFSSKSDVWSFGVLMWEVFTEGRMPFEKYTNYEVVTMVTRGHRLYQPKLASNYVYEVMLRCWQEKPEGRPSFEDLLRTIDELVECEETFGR
The following applies: at 0.1 µM.

The target of test [3] is T1, Tyrosine-protein kinase Tec (Homo sapiens). The following applies: at 1 µM.
Test [4] deals with Angiopoietin-1 receptor (Homo sapiens) (UniProt Q02763). The following applies: at 0.1 µM.
For test [5] the target is unchanged. The following applies: at 1 µM.
Test [6] addresses T2, Non-receptor tyrosine-protein kinase TNK1 (Homo sapiens) (UniProt Q13470).
T2 sequence (whole entry): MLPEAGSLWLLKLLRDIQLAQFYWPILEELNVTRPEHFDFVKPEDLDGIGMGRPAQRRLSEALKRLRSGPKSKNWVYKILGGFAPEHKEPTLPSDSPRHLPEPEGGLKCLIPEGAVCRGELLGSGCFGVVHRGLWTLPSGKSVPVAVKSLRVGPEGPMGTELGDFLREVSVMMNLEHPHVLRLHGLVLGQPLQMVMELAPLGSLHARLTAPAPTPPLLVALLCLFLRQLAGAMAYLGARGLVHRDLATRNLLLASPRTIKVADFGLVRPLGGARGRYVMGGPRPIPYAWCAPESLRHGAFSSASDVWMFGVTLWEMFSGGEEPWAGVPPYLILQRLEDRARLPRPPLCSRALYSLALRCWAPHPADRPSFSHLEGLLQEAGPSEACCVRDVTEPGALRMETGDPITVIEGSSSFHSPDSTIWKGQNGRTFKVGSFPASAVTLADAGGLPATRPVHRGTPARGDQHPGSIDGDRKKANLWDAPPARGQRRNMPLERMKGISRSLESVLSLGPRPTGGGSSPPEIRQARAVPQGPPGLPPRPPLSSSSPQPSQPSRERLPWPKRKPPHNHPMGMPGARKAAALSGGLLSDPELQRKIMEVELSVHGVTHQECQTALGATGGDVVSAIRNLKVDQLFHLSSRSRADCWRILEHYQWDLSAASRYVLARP
The following applies: at 0.1 µM.

Test [7] addresses T2, Non-receptor tyrosine-protein kinase TNK1 (Homo sapiens). The following applies: at 1 µM.
Test [8] concerns the target Activated CDC42 kinase 1 (Homo sapiens) (UniProt Q07912). The following applies: at 0.1 µM.
For test [9] the target is unchanged. The following applies: at 1 µM.
The target in test [10] is High affinity nerve growth factor receptor (Homo sapiens) (UniProt P04629). The following applies: at 0.1 µM.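 Further: each value is a mean of replicate percent inhibition readings against TRKA kinase.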
Sequence of High affinity nerve growth factor receptor (Homo sapiens) (P04629 33-796 limits assumed): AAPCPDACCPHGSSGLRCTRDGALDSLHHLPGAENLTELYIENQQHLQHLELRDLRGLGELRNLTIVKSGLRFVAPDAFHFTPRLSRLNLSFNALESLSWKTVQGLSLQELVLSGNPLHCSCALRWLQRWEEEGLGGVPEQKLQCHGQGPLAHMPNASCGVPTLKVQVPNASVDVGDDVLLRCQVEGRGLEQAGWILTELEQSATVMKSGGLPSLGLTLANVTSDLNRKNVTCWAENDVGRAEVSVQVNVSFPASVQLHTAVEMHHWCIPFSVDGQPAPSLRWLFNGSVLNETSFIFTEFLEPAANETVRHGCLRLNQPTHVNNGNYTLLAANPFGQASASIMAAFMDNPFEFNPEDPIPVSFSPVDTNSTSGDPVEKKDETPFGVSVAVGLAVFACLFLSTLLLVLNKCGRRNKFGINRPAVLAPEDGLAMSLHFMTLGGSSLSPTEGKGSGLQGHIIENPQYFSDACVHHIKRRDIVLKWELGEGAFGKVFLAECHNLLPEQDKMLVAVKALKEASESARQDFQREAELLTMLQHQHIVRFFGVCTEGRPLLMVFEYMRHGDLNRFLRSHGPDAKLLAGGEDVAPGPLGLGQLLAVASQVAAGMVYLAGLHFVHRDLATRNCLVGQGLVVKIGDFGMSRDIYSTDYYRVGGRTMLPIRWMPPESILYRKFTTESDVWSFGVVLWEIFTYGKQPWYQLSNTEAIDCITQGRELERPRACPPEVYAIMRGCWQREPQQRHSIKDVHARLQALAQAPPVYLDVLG

Sequence of Activated CDC42 kinase 1 (Homo sapiens) (Q07912 whole entry, looked up): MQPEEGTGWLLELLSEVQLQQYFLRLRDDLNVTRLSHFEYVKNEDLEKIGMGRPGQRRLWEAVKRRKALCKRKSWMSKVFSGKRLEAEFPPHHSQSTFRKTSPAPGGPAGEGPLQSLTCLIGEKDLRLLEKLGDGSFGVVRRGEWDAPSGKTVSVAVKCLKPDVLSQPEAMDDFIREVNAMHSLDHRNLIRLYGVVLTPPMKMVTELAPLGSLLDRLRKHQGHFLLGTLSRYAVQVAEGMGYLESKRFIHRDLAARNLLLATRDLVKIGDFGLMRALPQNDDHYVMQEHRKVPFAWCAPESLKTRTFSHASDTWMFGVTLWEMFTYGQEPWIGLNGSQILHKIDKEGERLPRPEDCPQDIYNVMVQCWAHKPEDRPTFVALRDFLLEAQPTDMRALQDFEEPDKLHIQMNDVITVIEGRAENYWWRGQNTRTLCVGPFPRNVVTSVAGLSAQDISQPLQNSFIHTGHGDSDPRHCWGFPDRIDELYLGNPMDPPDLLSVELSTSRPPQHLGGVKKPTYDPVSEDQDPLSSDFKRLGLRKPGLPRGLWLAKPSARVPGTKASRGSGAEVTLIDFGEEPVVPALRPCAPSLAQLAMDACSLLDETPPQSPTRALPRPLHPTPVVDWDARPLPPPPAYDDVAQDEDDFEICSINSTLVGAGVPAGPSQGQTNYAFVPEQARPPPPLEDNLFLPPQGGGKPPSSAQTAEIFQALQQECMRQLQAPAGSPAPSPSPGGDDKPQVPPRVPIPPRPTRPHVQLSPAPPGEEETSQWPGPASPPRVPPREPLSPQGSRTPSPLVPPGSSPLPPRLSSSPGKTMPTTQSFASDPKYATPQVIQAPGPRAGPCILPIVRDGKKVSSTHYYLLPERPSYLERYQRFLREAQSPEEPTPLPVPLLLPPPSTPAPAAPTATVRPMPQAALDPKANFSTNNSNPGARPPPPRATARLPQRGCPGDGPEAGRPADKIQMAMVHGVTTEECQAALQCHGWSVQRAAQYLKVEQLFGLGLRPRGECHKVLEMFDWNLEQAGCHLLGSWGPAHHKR
Sequence of Angiopoietin-1 receptor (Homo sapiens) (Q02763 whole entry): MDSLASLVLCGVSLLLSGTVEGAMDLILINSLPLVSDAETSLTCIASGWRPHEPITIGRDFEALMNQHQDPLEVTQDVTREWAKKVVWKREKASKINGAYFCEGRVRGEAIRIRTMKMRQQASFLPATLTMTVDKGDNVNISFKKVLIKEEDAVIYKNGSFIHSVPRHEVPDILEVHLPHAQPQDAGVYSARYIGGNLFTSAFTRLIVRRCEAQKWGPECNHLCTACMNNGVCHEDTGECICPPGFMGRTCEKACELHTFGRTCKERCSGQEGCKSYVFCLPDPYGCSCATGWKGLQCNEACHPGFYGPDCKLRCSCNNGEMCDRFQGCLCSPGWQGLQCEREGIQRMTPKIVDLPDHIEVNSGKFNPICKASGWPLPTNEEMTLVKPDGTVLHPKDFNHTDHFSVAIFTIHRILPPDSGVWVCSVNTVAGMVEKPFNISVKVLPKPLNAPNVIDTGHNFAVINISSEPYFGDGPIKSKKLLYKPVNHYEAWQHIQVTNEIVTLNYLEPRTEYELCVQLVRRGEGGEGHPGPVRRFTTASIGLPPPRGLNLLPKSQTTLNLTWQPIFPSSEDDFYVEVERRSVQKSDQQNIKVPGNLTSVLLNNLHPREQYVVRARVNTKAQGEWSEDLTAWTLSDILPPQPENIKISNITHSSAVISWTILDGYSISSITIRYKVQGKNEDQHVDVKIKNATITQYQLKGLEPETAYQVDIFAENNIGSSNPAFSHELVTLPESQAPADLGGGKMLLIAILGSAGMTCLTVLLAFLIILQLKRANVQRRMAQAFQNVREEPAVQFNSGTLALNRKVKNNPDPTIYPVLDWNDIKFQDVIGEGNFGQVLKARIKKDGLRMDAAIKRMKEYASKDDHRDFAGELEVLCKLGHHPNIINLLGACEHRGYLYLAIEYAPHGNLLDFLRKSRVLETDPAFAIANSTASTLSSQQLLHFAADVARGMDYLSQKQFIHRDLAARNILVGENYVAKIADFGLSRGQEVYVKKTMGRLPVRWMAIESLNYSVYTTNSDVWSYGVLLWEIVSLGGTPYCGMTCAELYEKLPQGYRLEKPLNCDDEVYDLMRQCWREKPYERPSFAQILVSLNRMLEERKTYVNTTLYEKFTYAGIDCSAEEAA

Take `Clc1ccc(-c2nn3ncccc3c2-c2ccnc(Nc3ccccc3)n2)cc1`: the inhibition (as a rule, the relative decrease from the control value, in per cent) in test [1] was 2.04%; in test [2] it was 2.78%; in test [3] it was 15.2%; in test [4], 3.84%; in test [5] it was 18.5%; in test [6] it was -6.06%. Moreover, the inhibition in test [7] amounted to 11.2%; in [8], 0.77%; in [9], 4.09%; in [10] it was 3.46%.
On to `c1ccc(-c2nc3n(c2-c2ccc4c(c2)OCO4)CCC3)nc1`, for which the inhibition in [1] is 2.09%; in test [2], 1.69%; in test [3], 0.69%; in [4], -0.12%; in test [5], 1.12%; in test [6], 0.76%. Further, the inhibition was found to be 0.08% in test [7], 0.05% in test [8], 0.93% in test [9] and 1.9% in test [10].
For the compound `c1cc(-c2cnn3nc(N4CCOCC4)ccc23)nc(NC2CC2)n1`, the inhibition is -2.21% in test [1]; 5.06% in [2]; 8.36% in test [3]; 0.4% in [4]; 5.76% in test [5]; 4.07% in [6]. The inhibition was determined as 17.8% in test [7], 1.19% in test [8], 0.94% in test [9] and 4.16% in test [10].
Consider `COc1ccc(-c2cc(-c3c[nH]nc3-c3ccccn3)ccn2)cc1`, for which the inhibition in [1] was -0.69%; in [2], 4.44%; in test [3], 5.59%; in [4], 2.18%; in [5], 2.66%; in [6], 4.34%. Besides, the inhibition amounted to 11.9% in test [7], 1.58% in [8], 3.35% in test [9] and 1.86% in test [10].
As for `NC(=O)c1sc(-n2cnc3ccc(C(F)(F)F)cc32)cc1OCc1ccccc1Br`, the inhibition in [1] is 0.09%; in test [2], 2.5%; in test [3], 2.78%; in [4], 2.27%; in test [5], 3.55%; in test [6], 1.47%. Moreover, the inhibition in test [7] amounted to 9.04%; in [8], 0.36%; in [9], 0.65%; in [10], 4.01%.
`CN1CCC(n2cnc(-c3ccc(F)cc3)c2-c2ccnc(N)n2)CC1`: the inhibition was -1.2% in [1]; 3.52% in test [2]; 5.01% in test [3]; 3.13% in [4]; 2.56% in [5]; 1.5% in test [6]. Also, the inhibition came to 8.96% in test [7], 0.57% in [8], 1.23% in test [9] and 0.03% in test [10].
As for `CC1=C(C(=O)Nc2cc(Cl)c3[nH]ncc3c2)C(c2ccc(C(F)(F)F)cc2)CC(=O)N1` (stereo not given), the inhibition in [1] worked out at 1.05%; in [2] it was 3.36%; in test [3], 6.05%; in test [4], 4.83%; in test [5], 5.04%; in test [6] it was 4.45%. The inhibition turned out to be 3.87% in test [7], 0.65% in test [8], 2.37% in [9] and 3.77% in [10].
As to `CC(C)(CO)CNC(=O)c1ccc2c(c1)/C(=N/Nc1ccc(S(N)(=O)=O)cc1)C(=O)N2`, the inhibition in [1] is -2.05%; in test [2], 0.59%; in test [3], 5.32%; in test [4], -0.74%; in test [5], 0.79%; in test [6] it was 0.66%. Moreover, the inhibition is 10.3% in test [7], -0.56% in [8], 0.03% in test [9] and 1.4% in [10].
Regarding `CCn1c(-c2nonc2N)nc2cnc(Oc3cccc(NC(=O)c4ccc(N(C)C)cc4)c3)cc21`, the inhibition was 0.64% in test [1]; 3.07% in [2]; 2.35% in test [3]; 2.52% in [4]; 4.62% in test [5]; 6.05% in [6]. For the same compound, the inhibition in [7] came to 6.93%; in test [8], 0.85%; in [9] it was 0.38%; in test [10], 1.37%.
With `CCOc1ccc2c(-c3ccnc(Nc4cccc(C(F)(F)F)c4)n3)cnn2n1`, the inhibition in test [1] was -6.38%; in test [2], -0.08%; in test [3] it was 4.44%; in test [4], 1.3%; in test [5], 7.44%; in test [6] it was -0.72%. The inhibition in test [7] stood at 14.7%; in test [8], 0.55%; in [9], 0.5%; in test [10], 0.72%.
`COc1cc(/C=N/Nc2ncnc3[nH]ncc23)ccc1O`: the inhibition in test [1] stood at 14.2%; in test [2] it was 8.19%; in test [3], 38.6%; in test [4], 2.16%; in test [5], 9.2%; in test [6] it was 4.02%. For the same compound, the inhibition in test [7] was 18.9%; in test [8], 1.76%; in test [9], 8.52%; in test [10] it was 2.3%.
As to `COc1cc2ncn(-c3cc(OCc4ccccc4C(F)(F)F)c(C(=O)N(C)C)s3)c2cc1OC`, the inhibition in [1] is 1.81%; in test [2], 0.84%; in test [3] it was 2.14%; in test [4], 1.94%; in [5] it was 3.94%; in test [6] it was 8.67%. The inhibition in [7] amounted to 48.7%; in test [8] it was 0.68%; in [9], 7.7%; in [10], 1.49%.
`COc1cccc(-n2ncc3c(N/N=C/c4ccc(F)cc4)ncnc32)c1`: the inhibition was -3.59% in [1]; 5% in test [2]; 9.02% in test [3]; 2.18% in [4]; 5.99% in test [5]; 5.45% in test [6]. The inhibition in test [7] stood at 12.4%; in [8], 1.52%; in [9] it was 3.5%; in test [10], 4.72%.
Turning to `COc1ccc(-c2oc3ncnc(N)c3c2-c2ccc(NC(=O)Nc3cc(C(F)(F)F)ccc3F)cc2)cc1`, the inhibition in test [1] is -8.92%; in test [2], 5.43%; in test [3], 14%; in [4] it was 79.3%; in test [5] it was 86.1%; in [6] it was 21%. Moreover, the inhibition in [7] was 85.3%; in test [8], 4.09%; in [9], 9.81%; in test [10], 71.1%.
Turning to `NS(=O)(=O)c1ccc(Nc2ncc(-c3ccccc3)o2)cc1`, the inhibition is -1.05% in [1]; 4.68% in test [2]; 7.4% in test [3]; 2.1% in [4]; 2.98% in test [5]; 4.37% in [6]. Besides, the inhibition in test [7] was 18.5%; in test [8] it was 1.26%; in [9] it was 3.09%; in test [10], 5.28%.
In the case of `CCn1c(-c2nonc2N)nc2c(C#CC(C)(C)O)ncc(OC3CCNCC3)c21`, the inhibition in test [1] is 1.12%; in test [2] it was 5.92%; in [3], 3.33%; in [4], 4.81%; in test [5] it was 7.95%; in test [6], 1.33%. Also, the inhibition in test [7] came to 0.26%; in test [8] it was 0.61%; in test [9], 1.17%; in test [10] it was 2.16%.
On to `CNC(=O)c1cncc(/C=C/c2ccccc2Cl)c1`, for which the inhibition in test [1] was 0.31%; in test [2] it was 2.56%; in test [3], 10.2%; in test [4] it was -0.85%; in test [5], 4.09%; in test [6] it was 2.57%. Also, the inhibition is 27.7% in test [7], 0.2% in [8], 5.7% in test [9] and -5.21% in test [10].
